From the antibiotic and cytotoxicity screens of Wong et al. (2023)
Out of some 39,000 compounds screened, about 500 (1.3%) were called active. The full list was thinned out, with actives kept by preference.

tested on: S. aureus RN4220; experiment: growth inhibition call (relative growth <= 0.2); conditions: 50 µM

| SMILES | growth inhibition call |
| --- | --- |
| Cc1ccc(S(=O)(=O)N(C)C[C@@H]2Oc3ccc(NC(=O)Nc4cccc5ccccc45)cc3C(=O)N([C@@H](C)CO)C[C@H]2C)cc1 | inactive |
| O=C(C[C@@H]1CC[C@H]2[C@@H](COC[C@@H](O)CN2C(=O)Nc2ccc(Cl)cc2)O1)NC1Cc2ccccc2C1 | inactive |
| CC(C)NC(=O)Nc1cccc2c1O[C@@H](CN(C)S(=O)(=O)c1ccc(F)cc1)[C@H](C)CN([C@@H](C)CO)C2=O | inactive |
| C[C@H](CO)N1C[C@H](C)[C@H](CN(C)S(=O)(=O)c2ccc(Cl)cc2)Oc2c(NC(=O)Nc3cccc4ccccc34)cccc2C1=O | inactive |
| C[C@H]1[C@H](NC(=O)/C(=N\OC(C)(C)C(=O)O)c2csc(N)n2)C(=O)N1S(=O)(=O)O | inactive |
| CCc1nc2ccc(C(=O)NCCN3CCNC3=O)cn2c1N(CC)Cc1cccc(Br)c1 | inactive |
| CCN(CC)CCOc1ccc(C(=C(Cl)c2ccccc2)c2ccccc2)cc1.O=C(O)CC(O)(CC(=O)O)C(=O)O | inactive |
| COc1ccc(S(=O)(=O)N(C)C[C@@H]2Oc3c(NC(=O)NC(C)C)cccc3C(=O)N([C@@H](C)CO)C[C@@H]2C)cc1 | inactive |
| COc1c(C)cc(-c2cc3c(c(-c4ccccc4)n2)[Si](C(C)C)(C(C)C)O[C@H]3c2ccccc2)cc1C | inactive |
| C[C@@H]1CN([C@@H](C)CO)C(=O)Cc2cc(NS(=O)(=O)c3ccc(Cl)cc3)ccc2O[C@@H]1CN(C)C(=O)Nc1ccc(C(F)(F)F)cc1 | inactive |
| CN1C(=O)c2cc(NC(=O)Nc3ccccc3F)ccc2OC[C@@H]2O[C@@H](CC(=O)NCc3ccc(-c4ccccc4)cc3)CC[C@H]21 | inactive |
| C[C@H]1CN([C@@H](C)CO)S(=O)(=O)c2ccc(C#Cc3ccccc3)cc2O[C@H]1CN(C)C(=O)CN(C)C | active |
| COc1cc(C(=O)N2CCN(CCN3C(=O)c4cccc5cccc(c45)C3=O)CC2)cc(OC)c1OC | inactive |
| C[C@@H]1CCCCO[C@@H](CN(C)C(=O)Nc2ccc(C(F)(F)F)cc2)[C@H](C)CN([C@@H](C)CO)C(=O)c2cc(NC(=O)c3ccncc3)ccc2O1 | inactive |
| COc1ccc2c3c(n(c2c1)C)[C@@H](CO)N(Cc1ccccc1)C[C@]13CCN(CC1)C(=O)c1ccccc1F | inactive |
| COc1ccc(S(=O)(=O)Nc2ccc3c(c2)C(=O)N([C@H](C)CO)C[C@@H](C)[C@H](CN(C)Cc2ccc(Cl)c(Cl)c2)OCCCC[C@H](C)O3)cc1 | inactive |
| Cc1ccc(S(=O)(=O)N(C)C[C@@H]2OCCCC[C@H](C)Oc3ccc(NC(=O)C4CCCCC4)cc3C(=O)N([C@@H](C)CO)C[C@@H]2C)cc1 | inactive |
| C[C@@H]1CN([C@H](C)CO)C(=O)c2cc(NC(=O)CCC(F)(F)F)ccc2O[C@@H](C)CCCCO[C@@H]1CN(C)Cc1ccccc1 | inactive |
| CO/N=C(\C(=O)N[C@@H]1C(=O)N2C(C(=O)O)=C(CSC(=O)c3ccco3)CS[C@H]12)c1csc(N)n1 | active |
| CC(C)(C)[S@](=O)N1Cc2cc(C(=O)NCc3ccccc3F)nc(-c3cccc(-c4ccncc4)c3)c2[C@@H]1CCO | inactive |
| O=C(C[C@@H]1CC[C@@H]2[C@H](COC[C@@H](O)CN2C(=O)Nc2ccc(Cl)cc2)O1)NCCc1ccncc1 | inactive |
| CC(C)NC(=O)N(C)C[C@H]1Oc2ccc(NS(=O)(=O)c3cn(C)cn3)cc2C(=O)N([C@@H](C)CO)C[C@H]1C | inactive |
| C[C@H]1CN([C@@H](C)CO)C(=O)c2cc(NC(=O)Cn3cnnn3)ccc2O[C@H]1CN(C)Cc1ccc(C(=O)Nc2ccccc2N)cc1 | inactive |
| Cc1ccc(-n2cnc3cc(NCc4cccs4)ccc32)cc1 | inactive |

| SMILES | growth inhibition call |
| --- | --- |
| CCCCCCc1ccc(O)cc1O.Nc1c2ccccc2nc2ccccc12 | inactive |
| COc1cc(CN2CCC(C(=O)N[C@@H](c3ccc(F)cc3)c3ccc4ccccc4n3)CC2)cc(OC)c1 | inactive |
| C[C@H]1CN([C@@H](C)CO)C(=O)c2cc(NC(=O)Nc3ccc(C(F)(F)F)cc3)ccc2O[C@H]1CN(C)Cc1ccc2c(c1)OCO2 | active |
| C[C@H](CO)N1C[C@H](C)[C@H](CN(C)S(=O)(=O)c2ccc(F)cc2)Oc2c(NC(=O)C3CCOCC3)cccc2C1=O | inactive |
| COc1ccc(CN(C)C[C@H]2OCCCC[C@H](C)Oc3ccc(NC(=O)c4ccccc4)cc3C(=O)N([C@@H](C)CO)C[C@@H]2C)cc1 | inactive |
| C[C@@H]1CN([C@@H](C)CO)C(=O)CCCn2nncc2CO[C@@H]1CN(C)C(=O)Nc1cccc(C(F)(F)F)c1 | inactive |
| O=C(N[C@H](c1ccc(Cl)cc1)c1ccccn1)C1CCN(CCOc2ccc(Cl)cc2Cl)CC1 | active |
| CC(C)NC(=O)N(C)C[C@@H]1Oc2c(NS(=O)(=O)c3ccccc3)cccc2C(=O)N([C@@H](C)CO)C[C@H]1C | inactive |
| Cc1ccc(S(=O)(=O)Nc2ccc3c(c2)C(=O)N([C@H](C)CO)C[C@@H](C)[C@H](CN(C)S(=O)(=O)c2ccc(C)cc2)OCCCC[C@H](C)O3)cc1 | inactive |
| C[C@@H]1CN([C@@H](C)CO)C(=O)c2cccc(NS(C)(=O)=O)c2O[C@H]1CN(C)C(=O)Nc1ccc(C(F)(F)F)cc1 | active |
| C[C@@H]1CCCCO[C@@H](CN(C)C(=O)NC2CCCCC2)[C@@H](C)CN([C@H](C)CO)C(=O)c2cc(NC(=O)Nc3cccc4ccccc34)ccc2O1 | inactive |
| CC(=O)OC1CC(OC(C)=O)C2(C)C(CC(OC(C)=O)C3(C)C4=CC(=O)OC(c5ccoc5)C4(C)CCC32)C1(C)C (configuration not stated) | inactive |
| COCC(=O)N1C[C@H](C)[C@H](OC)CN(C)C(=O)c2ccc(NC(=O)Nc3cccc(F)c3)cc2OC[C@H]1C | inactive |
| C/C=C(/C)C(=O)O[C@H]1[C@@H](OC(C)=O)[C@@]2(CO)[C@@H](O)C[C@@]3(C)C(=CC[C@H]4[C@@]5(C)CC[C@@H](O[C@H]6O[C@H](C(=O)O)[C@@H](O[C@H]7O[C@@H](CO)[C@@H](O)[C@@H](O)[C@@H]7O)[C@@H](O)[C@@H]6O[C@H]6O[C@@H](CO)[C@@H](O)[C@@H](O)[C@@H]6O)[C@@](C)(CO)[C@@H]5CC[C@]43C)[C@@H]2CC1(C)C | inactive |
| Cc1cc(C(C)(C)C)c(O)c(C(C)(C)C)c1 | inactive |
| C[C@@H]1CN([C@@H](C)CO)C(=O)CCCn2nncc2CO[C@@H]1CN(C)S(=O)(=O)c1ccccc1C#N | inactive |
| Cc1noc(C)c1NC(=O)Nc1ccc2c(c1)C(=O)N([C@H](C)CO)C[C@@H](C)[C@H](CN(C)Cc1ccc3c(c1)OCO3)OCCCC[C@@H](C)O2 | inactive |
| C[C@H](CO)N1C[C@H](C)[C@H](CN(C)Cc2cncnc2)Oc2ncc(C#C[C@@H](C)O)cc2C1=O | inactive |
| Cc1ccccc1S(=O)(=O)N1[C@@H]2Cn3c(cccc3=O)[C@H]1[C@@H](C(=O)N1CCOCC1)[C@@H]2CO | inactive |
| C[C@@H]1CN([C@@H](C)CO)C(=O)c2cc(NS(C)(=O)=O)ccc2O[C@@H]1CN(C)C(=O)Nc1ccc2c(c1)OCO2 | inactive |
| CN1CCN(c2c(F)cc3c(=O)c(C(=O)O)cn4c3c2SCC4)CC1 | active |
| CO[C@@H](CN(C)C(=O)Nc1ccc(C(F)(F)F)cc1)[C@@H](C)CN(Cc1ccccc1Cl)[C@@H](C)CO | inactive |
| Cc1ccc(C)c(OCCCC(C)(C)C(=O)O)c1 | inactive |
| Cc1noc(C)c1NC(=O)Nc1cccc2c1O[C@@H](CN(C)C(=O)Nc1ccc(C(F)(F)F)cc1)[C@H](C)CN([C@@H](C)CO)C2=O | active |

| SMILES | growth inhibition call |
| --- | --- |
| COc1ccc2c3c([nH]c2c1)[C@H](CO)N(Cc1ccc(cc1)Cl)C[C@]13CCN(CC1)Cc1ccccc1 | inactive |
| C[C@H](CO)N1C[C@H](C)[C@H](CN(C)C(=O)Nc2cccc3ccccc23)Oc2c(NC(=O)Nc3ccc(C(F)(F)F)cc3)cccc2C1=O | inactive |
| CC[C@H](C)[C@H](N)C1=N[C@H](C(=O)N[C@@H](CC(C)C)C(=O)N[C@H](CCC(=O)O)C(=O)N[C@H](C(=O)N[C@H]2CCCCNC(=O)[C@H](CC(N)=O)NC(=O)[C@@H](CC(=O)O)NC(=O)[C@H](Cc3cnc[nH]3)NC(=O)[C@@H](Cc3ccccc3)NC(=O)[C@H]([C@@H](C)CC)NC(=O)[C@@H](CCCN)NC2=O)[C@@H](C)CC)CS1 | active |
| Cc1ccc(S(=O)(=O)N(C)C[C@H]2OCCCC[C@H](C)Oc3ccc(NC(=O)NC4CCCCC4)cc3C(=O)N([C@H](C)CO)C[C@@H]2C)cc1 | inactive |
| Cc1noc(C)c1S(=O)(=O)N(C)C[C@@H]1OCCCC[C@H](C)Oc2ccc(NC(=O)Nc3cccc4ccccc34)cc2C(=O)N([C@H](C)CO)C[C@H]1C | inactive |
| CCCN(C)C[C@H]1OCCCC[C@@H](C)Oc2ccc(NC(=O)Nc3ccc(F)cc3)cc2C(=O)N([C@@H](C)CO)C[C@H]1C | active |
| CCO[C@@H]1OC(C(=O)N2CCOCC2)=C[C@H](c2ccccc2)[C@H]1CCCOC(=O)NCCCCCC(=O)NO | inactive |
| COc1ccc(CN(C)C[C@H]2OCCCC[C@@H](C)Oc3ccc(NC(=O)Nc4ccc5c(c4)OCO5)cc3C(=O)N([C@H](C)CO)C[C@H]2C)cc1 | inactive |
| CN[C@@H](C)C(=O)N[C@H]1CN(C(=O)CC(C)C)CC[C@H]2CC[C@@H](C(=O)NC(c3ccccc3)c3ccccc3)N2C1=O | inactive |
| Cc1ccc(C(=O)O)c(=O)n1C | inactive |
| COCCNC(=O)C[C@@H]1CC[C@H]2[C@@H](COC[C@H](O)CN2S(=O)(=O)c2ccccc2C)O1 | inactive |
| CCS(=O)(=O)Nc1ccc2c(c1)C(=O)N(C)C[C@H](OC)[C@@H](C)CN(Cc1nccs1)[C@H](C)CO2 | inactive |
| COc1ccccc1S(=O)(=O)N(C)C[C@@H]1OCc2cnnn2CCCC(=O)N([C@H](C)CO)C[C@@H]1C | inactive |
| COc1ccc(S(=O)(=O)N(C)C[C@@H]2Oc3ccc(NC(=O)Nc4cccc5ccccc45)cc3C(=O)N([C@@H](C)CO)C[C@@H]2C)cc1 | inactive |
| COc1ccc(NC(=O)N2CCCCN3[C@H](COCCN(C)C)[C@H](c4ccc(C#Cc5ccccc5)cc4)[C@@H]3C2)cc1 | active |
| CN(C)c1cc(NC(=O)CNC(C)(C)C)c(O)c2c1CC1CC3C(N(C)C)C(O)=C(C(N)=O)C(=O)C3(O)C(O)=C1C2=O (configuration not stated) | inactive |
| COc1cc([C@@H]2c3cc4c(cc3[C@@H](O[C@@H]3O[C@@H]5CO[C@@H](C)O[C@H]5[C@H](O)[C@H]3O)[C@H]3COC(=O)[C@H]23)OCO4)cc(OC)c1O | active |
| CC(=O)[C@]1(N)Cc2c(O)c3c(c(O)c2[C@@H](O[C@H]2C[C@H](O)[C@H](O)CO2)C1)C(=O)c1ccccc1C3=O | inactive |
| Nc1nnc(-c2ccc([N+](=O)[O-])o2)o1 | active |
| NCc1ccccc1CC(=O)NC1C(=O)N2C(C(=O)O)=C(CSc3nnnn3CC(=O)O)CSC12 (configuration not stated) | active |
| CC=CC1=C(C(=O)O)N2C(=O)C(NC(=O)C(N)c3ccc(O)cc3)C2SC1 (configuration not stated) | inactive |
| Cn1cnc(S(=O)(=O)N2C[C@@H](O)COC[C@@H]3O[C@H](CC(=O)NC4CCCC4)CC[C@H]32)c1 | inactive |
| C[C@H](CO)N1C[C@H](C)[C@@H](CN(C)S(=O)(=O)c2cn(C)cn2)Oc2ccc(NC(=O)Nc3ccc4c(c3)OCO4)cc2CC1=O | inactive |
| COc1ccc(C2=N[C@H](c3ccc(Cl)cc3)[C@H](c3ccc(Cl)cc3)N2C(=O)N2CCNC(=O)C2)c(OC(C)C)c1 | inactive |
